A selection: hits, their analogues and other compounds. The true share with any hit is near 12%.
PLK1 PBD inh: PLK1 (human) polo-box domain binding inhibition. P53350. Plk1 PBD binding of FITC phosphopeptide, fluorescence polarization. Potency, µM, for inactives: max response, negative = inhibition, actives largely listed as inhibitors. hit rate 2.8% among 360,000. AID 720504; also: series mostly up to about 57 µM; % is scaled to controls: 0 for no effect and ±100 for the full control effect; nearly all actives have a fitted effect of over 65% in size
HP1b binding inh: blocks HP1-beta chromodomain binding to methylated histone tails; AID 540317; AlphaScreen HP1-beta / biotin-H3K9me3 peptide binding; hit rate 0.56% among 390,000; P83916; Potency, µM (top dose mostly 114 µM), for the others: top-dose activity change, negative = inhibition, hits mostly inhibitors; also: nearly all actives have a fitted effect of over 70% in size
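AlphaScreen: HP1-beta (50 nM) preformed 30 min with biotin-H3(1-18)K9me3 peptide (50 nM) in PBS pH 7.4, 0.01% Tween-20. Compound added for 30 min at RT, then streptavidin donor/nickel chelate acceptor beads (10 ug/mL) for 30 min.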
BAZ2B block: blocks human BAZ2B. Q9UIF8. Potency, µM (titrated, usually from 114 µM), inactives show at the top dose activity change, negative = inhibition, hits mostly inhibitors. hit rate 4.4% among 360,000. AlphaScreen BAZ2B-H3K14Ac peptide displacement; also: % is scaled to controls: 0 for no effect and ±100 for the full control effect; nearly all actives have a fitted effect of over 60% in size
Target sequence (Q9UIF8 whole entry, looked up): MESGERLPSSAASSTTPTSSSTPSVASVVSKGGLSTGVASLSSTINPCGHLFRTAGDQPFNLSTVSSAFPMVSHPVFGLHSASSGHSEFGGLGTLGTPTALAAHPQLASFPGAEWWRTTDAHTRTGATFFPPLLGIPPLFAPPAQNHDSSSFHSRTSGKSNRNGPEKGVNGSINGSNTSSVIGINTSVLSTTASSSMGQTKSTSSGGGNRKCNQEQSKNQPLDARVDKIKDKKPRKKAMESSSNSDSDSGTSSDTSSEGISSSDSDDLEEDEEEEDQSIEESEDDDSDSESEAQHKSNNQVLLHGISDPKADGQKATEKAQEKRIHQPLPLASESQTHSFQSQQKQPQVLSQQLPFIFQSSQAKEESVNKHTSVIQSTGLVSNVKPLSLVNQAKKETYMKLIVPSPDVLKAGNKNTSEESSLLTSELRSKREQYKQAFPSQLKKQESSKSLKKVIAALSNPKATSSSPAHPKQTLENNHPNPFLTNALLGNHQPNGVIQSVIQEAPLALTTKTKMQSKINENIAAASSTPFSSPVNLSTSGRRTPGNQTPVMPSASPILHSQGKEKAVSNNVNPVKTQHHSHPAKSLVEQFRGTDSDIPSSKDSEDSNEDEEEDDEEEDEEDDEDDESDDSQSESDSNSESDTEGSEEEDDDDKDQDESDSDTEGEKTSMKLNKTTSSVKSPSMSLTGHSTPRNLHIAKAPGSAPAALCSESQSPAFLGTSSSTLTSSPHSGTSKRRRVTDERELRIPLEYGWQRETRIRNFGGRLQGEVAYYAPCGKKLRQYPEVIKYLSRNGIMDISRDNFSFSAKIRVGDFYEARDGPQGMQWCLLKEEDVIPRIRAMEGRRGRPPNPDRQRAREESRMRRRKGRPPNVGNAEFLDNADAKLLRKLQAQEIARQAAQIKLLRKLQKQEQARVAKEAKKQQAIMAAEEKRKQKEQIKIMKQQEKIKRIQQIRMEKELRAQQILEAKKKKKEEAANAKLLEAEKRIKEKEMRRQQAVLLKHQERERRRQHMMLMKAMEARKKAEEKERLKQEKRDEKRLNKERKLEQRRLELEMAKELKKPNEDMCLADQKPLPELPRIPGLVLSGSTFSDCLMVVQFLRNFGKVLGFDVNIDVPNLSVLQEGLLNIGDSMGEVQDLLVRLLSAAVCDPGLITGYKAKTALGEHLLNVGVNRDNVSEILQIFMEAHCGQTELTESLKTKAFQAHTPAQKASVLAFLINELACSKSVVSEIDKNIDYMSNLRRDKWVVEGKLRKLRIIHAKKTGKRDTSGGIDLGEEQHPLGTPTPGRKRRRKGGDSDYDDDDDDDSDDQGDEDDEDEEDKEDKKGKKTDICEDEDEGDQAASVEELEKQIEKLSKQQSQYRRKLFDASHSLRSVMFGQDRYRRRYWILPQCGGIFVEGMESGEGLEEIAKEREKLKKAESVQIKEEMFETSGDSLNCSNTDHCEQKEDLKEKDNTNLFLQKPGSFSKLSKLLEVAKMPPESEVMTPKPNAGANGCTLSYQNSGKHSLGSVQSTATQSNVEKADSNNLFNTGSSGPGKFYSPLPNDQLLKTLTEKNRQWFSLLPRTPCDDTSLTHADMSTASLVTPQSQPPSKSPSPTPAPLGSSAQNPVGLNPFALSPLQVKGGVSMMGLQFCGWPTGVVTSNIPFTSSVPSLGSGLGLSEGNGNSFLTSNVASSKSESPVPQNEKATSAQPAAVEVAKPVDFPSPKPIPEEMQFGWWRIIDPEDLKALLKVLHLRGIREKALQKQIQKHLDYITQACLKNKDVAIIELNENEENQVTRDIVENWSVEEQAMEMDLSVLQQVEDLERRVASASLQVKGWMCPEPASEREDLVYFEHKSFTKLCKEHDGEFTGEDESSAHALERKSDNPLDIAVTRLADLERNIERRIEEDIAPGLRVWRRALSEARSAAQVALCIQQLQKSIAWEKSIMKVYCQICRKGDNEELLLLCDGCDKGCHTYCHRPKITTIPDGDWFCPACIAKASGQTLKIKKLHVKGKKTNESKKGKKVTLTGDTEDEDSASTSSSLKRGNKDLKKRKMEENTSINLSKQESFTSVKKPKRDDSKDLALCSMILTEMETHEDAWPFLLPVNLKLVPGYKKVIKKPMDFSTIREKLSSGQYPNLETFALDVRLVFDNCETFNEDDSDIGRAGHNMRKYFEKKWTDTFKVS
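AlphaScreen displacement of biotin-H3(5-23)K14Ac peptide (50 nM final) from BAZ2B (50 nM final) in PBS pH 7.4, 0.01% Tween-20; complex preformed 30 min RT, then compounds (top 110 uM) 30 min RT, beads 20 min dark.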
JMJD2A Tudor: blocks the human JMJD2A Tudor domain. AlphaScreen JMJD2A-Tudor / H3K4me3 peptide binding. Potency, µM (doses to about 114 µM), inactives show top-dose activity change, negative = inhibition, usual class: inhibitors. hit rate 4.4% among 390,000. AID 504339; also: % is scaled to controls: 0 for no effect and ±100 for the full control effect; nearly all actives have a fitted effect of over 50% in size
G9a inh: inhibitors of human histone lysine methyltransferase G9a; Q96KQ7; G9a H3K9 monomethylation, AlphaScreen, 2 h; hit rate 8.8% among 350,000; Potency, µM (titrated, usually from 102 µM), inactives show top-dose activity, negative = inhibition, hits mostly inhibitors; AID 504332; also: % is scaled to controls: 0 for no effect and ±100 for the full control effect; nearly all actives have a fitted effect of over 75% in size
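Signal arises when biotinylated H3K9 peptide, once monomethylated, bridges streptavidin donor and antibody-captured acceptor beads. Enzyme at 20 nM was preincubated 15 min with test compounds; peptide 500 nM and SAM 20 uM then reacted for 2 h.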
Sfp PPTase inh: Sfp phosphopantetheinyl transferase inhibition; Biochemical Sfp PPTase activity, qHTS; Potency, µM, for inactives: largest response in the series, negative = inhibition, hits mostly inhibitors; hit rate 3.5% among 310,000; AID 1490;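 also: the enzyme is Sfp with the accession as filed and its product quenches rhodamine fluorescence; 0% = enzyme reaction without inhibitor and -100% = no enzyme wells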
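Fluorescence-quenching assay with 15 nM Sfp, 5 uM rhodamine-CoA and 12.5 uM BHQ-2-labelled ybbR peptide in pH 7.6 Hepes/MgCl2 buffer. Enzyme was pre-incubated with compound for 15 min at room temperature. Rate was taken from the 30-min fluorescence change (525/598 nm).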
Active calls of the source: *; ? = inconclusive; . = not tested or not shown; [ ] = dose if it differs, or a comment. Calls follow the shape of the dose curve; as a rule, active = well fitted curve in the direction sought with a large enough effect; inconclusive = small, poorly fitted or top-dose-only effect, or another doubt; inactive = no such curve, though single readings can be large; an effect the other way counts as inactive or inconclusive. Potency is read from the fitted curve at half-maximal effect.

SMILES	PLK1 PBD inh	HP1b binding inh	BAZ2B block	JMJD2A Tudor	G9a inh	Sfp PPTase inh
COc1ccc(OC)c(CCNC(=O)CCn2c(=O)c3cccn3c3cccnc32)c1	.	-1.7%	-10.1%	-22.0%	-7.0%[59 µM]	.
CCn1c(C(=O)N2CCc3ccccc3C2)cc2sccc21	-18.5%	19.5%	-34.5%	-34.8%	50.1µM*	-8.9%
O=C(Nc1nnc2n1CCS2)c1cc(C(F)(F)F)cc(C(F)(F)F)c1	.	31.3%[57 µM]	8.9%	-14.2%	50.5%[59 µM]	.
O=C(COc1cccc2cccnc12)Nc1nccs1	-3.3%	14.2%	-30.3%	?	-13.6%[59 µM]	-13.9%
CC(C)(c1ccccc1)c1ccc(OCC(O)CNC2CCN(Cc3ccccc3)CC2)cc1 (stereo not given)	-9.1%	?	50.1µM*	2.82µM*	39.8µM*	79.4µM*
COCCN(CCOC)C(=O)c1cc2c(=O)n3ccccc3nc2n1C	.	11.1%	?	-26.6%	?	.
Cc1nc2c(=O)[nH]c(=S)n(C)c2nc1C	2.99µM*	-70.7%	-27.9%	50.1µM*	7.08µM*	4.47µM*
Cn1cccc1/C=N/NC(=O)c1cccc(OC(F)(F)C(F)F)c1	?	?	?	79.4µM*	?	1.1%
Cc1ccc(-c2noc(CCC(=O)NCc3ccco3)n2)cc1	-8.7%	11.5%	?	-14.6%	?	56.2µM*
O=C(NCCc1csc(-c2ccccc2)n1)c1ccco1	10.6µM*	-4.3%	2.5%	-7.4%[11.4 µM]	1.6%	1.2%
O=C(Nc1nc(-c2cccs2)cs1)c1ccco1	?	16.0%	-28.0%	-16.9%	?	-6.7%
O=C(CSc1nnc(-c2ccc(C(F)(F)F)cn2)o1)Nc1cccc(Cl)c1	-6.9%	20.8%	50.1µM*	-10.0%	29.4%	0.7%
Cc1ccc2c(CN3CCC(C)CC3)cc(=O)oc2c1	-1.7%	28.5%	-3.1%	-5.2%	44.7µM*	-4.5%
Cc1oc(/N=C/c2ccccc2)c(C#N)c1C	-12.4%	-2.4%	-31.5%	-6.8%	?	6.4%
CCc1cccc(C)c1NC(=O)c1cc(S(=O)(=O)NCc2ccccc2Cl)ccc1F	.	-6.3%	1.7%	?	5.4%[59 µM]	.
COc1cccc(-c2nc(CS(=O)CC(=O)NC(C)CCc3ccccc3)c(C)o2)c1 (stereo not given)	?	4.5%[57 µM]	-28.2%	-17.1%	?	-0.7%
O=C(NCCCCc1ccccc1)C12CN(Cc3ccccc3)CC1C(c1cccc([N+](=O)[O-])c1)=NO2 (stereo not given)	-13.5%	-21.8%	-26.4%	-35.4%	?	8.4%
CN(C)CCCOc1ccc(Cl)cc1Br	-5.0%	?	44.7µM*	1µM*	30.5%[0.501 µM]	-14.4%
Cc1cccc(NC(=O)CSc2nc3sc(C)cc3c(=O)n2C)c1	26.7µM*	-28.5%[57 µM]	.	?	.	.
CCn1cnc2c(Nc3ccc(CCC(=O)N=C(N)N)cc3)nc(C#N)nc21	.	.	.	-8.9%	.	.
CC1CCCC(NC(=O)CCCCCn2c(=S)[nH]c3ccsc3c2=O)C1C (stereo not given)	-13.7%	.	.	.	.	.
COc1cc(CN2CCN(CCCSc3cc(C(C)(C)C)c(O)c(C(C)(C)C)c3)CC2)cc(OC)c1OC	.	.	.	.	.	-6.0%
Cc1cc2cc(CNC(=O)c3ccc(Br)o3)ccc2n1C	-17.8%	-23.7%	35.5µM*	56.2µM*	-109.9%[59 µM]	28.2µM*
Cc1c(-c2ccc(Cl)cc2)oc(=O)c2c(N)n(-c3ccccc3)nc12	-5.6%	4.8%	50.1µM*	-34.0%	-7.6%[59 µM]	-10.2%
Cc1cccc(OCCCC(=O)Nc2ccc(S(=O)(=O)Nc3nccs3)cc2)c1C	-15.4%	-19.9%	?	?	44.7µM*	10.6%
SMILES	PLK1 PBD inh	HP1b binding inh	BAZ2B block	JMJD2A Tudor	G9a inh	Sfp PPTase inh
CC(=O)NC(c1ccc(C(C)C)cc1)c1ccc2cccnc2c1O (stereo not given)	-17.5%	35.1%	?	56.2µM*	20.0%	6.4%
O=C1C(Cl)=C(NC(=O)c2ccccc2)C(=O)C(Cl)=C1NC(=O)c1ccccc1	1.34µM*	3.55µM*	?	0.708µM*	1.26µM*	0.891µM*
Cc1ccc2nc(N3CC(C)OC(C)C3)nc(-c3ccccc3)c2c1 (stereo not given)	-0.7%	120.4%	29.5%[57.1 µM]	47.2%	39.0%	1.2%
C[C@H](NC(=O)Cc1cc(F)cc(F)c1)C(=O)N[C@@H](C(=O)OC(C)(C)C)c1ccccc1	.	.	.	.	.	9.3%
O=C(O)C1CCCCC1C(=O)NCCCn1ccnc1 (stereo not given)	-2.2%	8.1%	79.4µM*	-33.8%	?	-2.6%
COC(=O)c1ccccc1NC(=O)c1cccnc1	1.0%	40.7%	7.1%	-0.3%	-3.2%[0.501 µM]	11.3%
COc1nccnc1NS(=O)(=O)c1ccc(NC(=S)NC(=O)/C=C/c2ccccc2)cc1	29.9µM*	-7.0%	-13.1%	79.4µM*	?	-11.3%
CCc1n(CC(O)COCc2ccccc2)c2ccccc2[n+]1C (stereo not given)	1.4%	23.8%	?	?	44.7µM*	-4.2%
CCN(CC)S(=O)(=O)c1cc(NC(=O)C2=COCCO2)ccc1Cl	-5.7%	-5.8%	-2.3%	-26.0%	50.1µM*	.
CCN(CC)C(=O)CSc1nc2c(sc(=S)n2-c2ccccc2)c(=O)n1-c1ccccc1OC	1.0%	9.7%	-9.2%	-25.2%	11.6%	15.2%
Oc1ccccc1N=Nc1ccccc1O	5.4%	-16.1%	.	31.6µM*	15.8µM*	19.1%
CCCCn1c(N)c(N(CC(C)C)C(=O)c2cc(-c3ccncc3)nc3ccccc23)c(=O)[nH]c1=O	-1.8%	13.3%	1.6%	-17.2%	56.2µM*	.
Cn1c2ccsc2c2cnn(Cc3ccccc3F)c(=O)c21	.	.	.	-24.0%	.	.
C=CCn1c(Cc2ccc(OC)cc2)nnc1SCC(=O)NCCc1ccccc1	-8.1%	19.3%	7.7%	4.5%	10.6%	16.5%
Cc1ccn2c(=O)c(NC(=O)c3ccc4c(c3)OCO4)c(C)nc2c1	-7.4%	.	.	.	.	.
C/C(=N/Nc1ccccc1[N+](=O)[O-])c1ccc([N+](=O)[O-])cc1	-10.4%	11.3%	?	-19.5%	-15.1%[2.33 µM]	6.1%
